Results published in PubChem BioAssay AID2315 (National Center for Advancing Translational Sciences (NCATS), 2010).
Several values for one entry are separate records, joined by “and”; a condition that tells them apart may be missing. Identical values can stand only once. The campaign covered roughly 290,000 compounds. About 27,000 (9.3%) were called active. Rule as the data show it: active = inhibition mostly above about 28% (no sharp cut-off); inactive = mostly below about 43%. The sample as a whole holds a higher share of actives than the screen did.

test: A qHTS for Small Molecule Inhibitors of Shiga Toxin; settings: Vero cells, Shiga toxin protein synthesis inhibition reporter; at 38.7 µM, stronger effect = higher value; also: 0% is about no effect

SMILES | inhibition
CCc1c(C)nc(SCC(=O)NC2CCCC2)[nH]c1=O | -6.89% (inactive)
CC1CCN(CCCn2c(SCC(=O)NC3CCCC3)nc3ccccc3c2=O)CC1 | 17.3% (inactive)
Cc1ccc(-c2csc(NC(=O)Cc3cccs3)n2)cc1C | 37.6% (inactive)
Cc1ccc(-c2ccc(/C=N/NC(=O)CN3CCOCC3)o2)cc1[N+](=O)[O-] | -4.74% (inactive)
CN1CCCC(OC(=O)COc2ccc(Br)cc2)C1 (stereo unspecified) | -12% (inactive)
CCOc1c(OC)cccc1C(=O)NCC1(c2ccccc2)CCCC1 | -6.29% (inactive)
COc1ccc(Cl)cc1C(=O)NCc1cn(C)nc1C | -46.7% (inactive)
COc1ccc(-c2nc3c(c(SCC(=O)Nc4ccc(C(=O)O)cc4)n2)Cc2ccccc2O3)cc1 | 18.2% (inactive)
C/C=C/C(=O)OCc1csc(CC(=O)Nc2ccccc2C)n1 | -12.5% (inactive)
COc1ccc2[nH]c(=O)c(C3c4cc(OC)c(OC)cc4CCN3C(=O)c3ccco3)cc2c1 (stereo unspecified) | -3.2% (inactive)
CN(C)c1nnnn1-c1ccc(Cl)cc1 | 32.8% (inactive)
Cc1cccc(C(=O)c2cccc(C)c2)c1 | 43.6% (inactive)
Fc1ccc(-c2csc(-c3ccc(C4SCCS4)cc3)n2)cc1F | -3.43% (inactive)
CSC(=S)N/N=C/c1c[nH]c2ccccc12 | 18.5% (inactive)
CC(C)OC(=O)c1ccc(COc2ccc3ccc(=O)oc3c2)o1 | 56.4% (active)
CCNC(=O)N1CCCC(C(=O)c2ccc(-c3ccccc3)cc2)C1 (stereo unspecified) | 36.1% (active)

SMILES | inhibition
CCN1C(=NCCc2cccnc2)N[C@@H](c2ccccc2)C(C(=O)OC)=C1C | -1.87% (inactive) and -4.64% (inactive)
CC(C)N(C(=O)Cn1cc(S(=O)(=O)CC(=O)N2CCOCC2)c2ccccc21)C(C)C | -3.05% (inactive)
Cc1cccc(NC(=O)Nc2ccc3c(c2)OCO3)n1 | 76.3% (active)
OCCC1CN(Cc2cnc(-c3ccccc3)s2)CCN1CCc1ccccc1 (stereo unspecified) | -10.1% (inactive)
NC(=O)c1cc2ccccc2o/c1=N/NC(=O)c1cccc(F)c1 | 13.8% (inactive)
O=C(CSc1ccc(-c2ccco2)nn1)Nc1cccc(F)c1 | 38.8% (inactive)
CN1C2CCC1CC(NC(=O)c1ccc([N+](=O)[O-])cc1)C2 (stereo unspecified) | -5.48% (inactive)
Fc1ccc2nc(Nc3nc4c(s3)CCCC4)sc2c1 | 72.1% (active)
CCOC(=O)/C(C#N)=C/c1ccc(OCC(=O)Nc2ccccc2)c(OC)c1 | 70.9% (active)
CN(C)CCCN(C(=O)c1ccc(S(=O)(=O)N2CCCCCC2)cc1)c1nc2ccc(Br)cc2s1 | 0.697% (inactive)
Cc1cccc(C(=O)OCC(=O)Nc2ccc(F)cc2)c1 | 27.4% (inactive)
CCOc1ccc(C(C)=O)cc1COC(=O)c1cnc(Cl)c(Cl)c1 | 14.4% (inactive)
Cc1c(CCC(=O)O)c(=O)oc2c(C)c(OCc3ccccc3Cl)ccc12 | -3.03% (inactive)
COc1ccccc1-c1cc(C(=O)NCCCn2ccnc2)no1 | 24.1% (inactive)
Oc1ccccc1C1=NN(c2ccccc2)C(c2ccccc2)C1 (stereo unspecified) | 55.6% (active)
